Results reported in PubChem BioAssay (NCI).
About 83,000 compounds went through this panel and 20% of them were active in at least one assay; those are over-represented in the sample as a whole.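 Treatment: one concentration, 48 hours, 96-well format. Scoring: percent growth, with anything below 10 considered active.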 Activity calls are given as the source filed them.

test system: SK-MEL-5 melanoma; assay: NCI-60 one-dose screen, 48 h (100 = growth as untreated, 0 = no growth, -100 = all killed); conditions: 10 µM unless noted
Procedure: Growth inhibition of the SK-MEL-5 human tumor cell line is measured as a screen for anti-cancer activity. Cells are grown in 96 well plates and exposed to the test compound for 48 hours. Compounds are tested at a single concentration, which is 10^-5 M for most compounds. The reported endpoint is percent growth (GI% or GIPRCNT), where numbers from 0 - 100% represent growth inhibition, and numbers from -100% - 0 represent cell death. For example, a value of 40 represents 60% growth inhibition. A value of 0 means no net growth occurred over the course of the experiment. A value of -40 indicates 40% of cells at the beginning of the experiment died by the end of the experiment. A value of -100 means all cells are dead at the end of the experiment.
NCI-60 Human Tumor Cell Lines Screen was performed using the standard one-dose NCI protocol, which is described in more detail at https://dtp.cancer.gov/discovery_development/nci-60/default.htm.
Compounds with GIPRCNT values below 10 were considered active. Activity score was based on GIPRCNT using the following formula: […]
Score is 0 for GIPRCNT values of 100 or above, 50 for GIPRCNT values of 0, and 100 for GIPRCNT values of -100.

Row | Compound | growth
1 | COc1ccc(-c2c(C)noc2-c2ccc(O)cc2O)cc1 | 80.4% (inactive)
2 | Cc1cc(=O)oc2cc(Oc3nc(-c4cccs4)cn4c(-c5cccs5)cnc34)ccc12 | 42.5% (inactive)
3 | COc1c(C2CC(=O)Nc3c2cnn3Cc2ccco2)cc2c(c1OC)OCO2 (stereo not given) | 3.98% (active)
4 | CCCCCCCCCCCCCCCCCCNC(=O)[C@H]1CSC(c2ccc(F)c(OC)c2)N1 (stereo not given in full) | -94.8% (active)
5 | Cc1cc(N/N=C/c2nc(-c3ccc(Cl)cc3)oc2C)c2cc(Br)ccc2n1 | 91.9% (inactive)
6 | COc1ccc(OCC(=O)Nc2ccc(-c3nc4ccccc4s3)cc2C)cc1 | 70.8% (inactive)
7 | CCN(CC)CC#CCOC(=O)[C@]1(C)CCC[C@@]2(C)[C@H]1CC(C=O)=C1C=C(C(C)C)CC[C@@H]12 | 42.8% (inactive)
8 | CCOC(=O)c1ccc2c(c1)nc(/C=C/c1ccc(Cl)cc1)n2-c1cc(C(C)(C)C)[nH]n1 | 62.1% (inactive)
9 | CN(C)c1ccc(C2Nc3ccccc3-n3cccc32)cc1 (stereo not given) | 93.2% (inactive)
10 | COc1ccc(-c2cn3c(-c4ccc(OC)cc4)cnc3c(Oc3ccc4c(C)cc(=O)oc4c3)n2)cc1 | 28.6% (inactive)
11 | O=C1CCc2c(sc3[nH]c(=S)n(Cc4ccccc4)c(=O)c23)C1 | -75.6% (active)
12 | COCCOc1ccc(-c2nc3ccc(-c4nc5ccc(N6CCN(C)CC6)cc5[nH]4)cc3[nH]2)cc1 | 11.2% (inactive)
13 | O=C1c2c[n+](Cc3ccccc3)ccc2-c2nc3ccccc3c3ccnc1c23 | -93.9% (active)
14 | CCCCN(CCCC)Cc1c(C)[nH]c2cc(OC)ccc2c1=O | 101% (inactive)
15 | O=[N+]([O-])c1cccc(-c2nc3sccn3c2-c2ccnc(NCCCNS(=O)(=O)c3ccc(F)cc3)n2)c1 | -76.7% (active)
16 | NC(=S)N/N=C/c1ccc(OCc2ccccc2)cc1 | 86.4% (inactive)
17 | COc1ccc(S(=O)(=O)NCCNc2nccc(-c3c(-c4cccc([N+](=O)[O-])c4)nc4sccn34)n2)cc1 | 63.6% (inactive)
18 | Brc1cccc(-c2cc(-c3ccc4c(c3)OCCO4)[nH]n2)c1 | 10% [25 µM] (inactive)
19 | C=CC[N+]1(CC)CCN=C1CCCCCCCCCCCCCCCCC (stereo not given) | -100% (active)
20 | CCN(CC)c1ccc(/C=C/C2=[N+](C)c3ccccc3C2(C)C)cc1 | -71.3% (active)

Row | Compound | growth
21 | CC(C)c1c(C(=O)Nc2ccccc2)c(-c2ccccc2)c(-c2ccc(F)cc2)n1CC[C@@H]1CC=CC(=O)O1 | 21.7% (inactive)
22 | O=C(O)c1cccnc1Br | 109% (inactive)
23 | CN1CCCCC1CCN1c2ccccc2Sc2ccc(Br)cc21 (stereo not given) | 60.3% (inactive)
24 | Cc1ccc2cnc(N)c(C#Cc3cncc(C(=O)Nc4ccc(CN5CCN(C)CC5)c(C(F)(F)F)c4)c3)c2c1 | -95.6% (active)
25 | CCCCCCCCCCCCCCCCNCCC[C@@H](C)[C@H]1CC[C@H]2[C@@H]3[C@H](OCCCN)C[C@@H]4C[C@H](OCCCN)CC[C@]4(C)[C@H]3C[C@H](OCCCN)[C@]12C | 3.14% (active)
26 | CSc1nc(NCCCNc2ccnc3cc(Cl)ccc23)cc(-c2ccccc2)n1 | 52.6% (inactive)
27 | C=CCSc1nnc(-c2ccc(C(C)(C)C)cc2)n1-c1cccc(C(F)(F)F)c1 | 37.4% (inactive)
28 | CC(C)(C)c1nn(-c2ccccc2)c2c1CC1(CN2Cc2ccc3c(c2)OCO3)C(=O)c2ccccc2C1=O | 99.2% (inactive)
29 | CC1=C(NCCN2CCCC2)C(=O)c2c(OCc3cccc(Cl)c3)cccc2C1=O | 67.1% (inactive)
30 | O=C1Nc2ccccc2C12CC(c1ccccc1)=NN2 (stereo not given) | 30.5% (inactive)
31 | CCn1cc2c(cc1=O)-c1nc3ccccc3c3ccnc(c13)C2=O | 42.8% (inactive)
32 | O=C(O)C(O)C(O)C(=O)O.[NH-]C1CCCCC1[NH-].[Pt+2] (stereo not given) | 103% (inactive)
33 | COc1ccc(S(=O)(=O)NCCCNc2nccc(-c3c(-c4cccc(N)c4)nc4sccn34)n2)cc1 | 81.3% (inactive)
34 | COc1cc(OC)c(/C=C/S(=O)(=O)Cc2ccc(OC)c(N)n2)c(OC)c1 | -31.2% (active)
35 | CN(C)c1ccc(/C=C(\C#N)c2nc3ccccc3s2)cc1 | 98.4% (inactive)
36 | COc1cc(-c2cnc3nonc3n2)c(OC)c2c1OCO2 | 96.2% (inactive)
37 | CCOC(=O)c1c2c(n3ccc(NC(=O)CCN(CC)CC)cc13)C(=O)c1ncccc1C2=O | 45.1% (inactive)
38 | Cn1cc(-c2csc(-c3cn(C)c4ncccc34)n2)c2ccccc21 | 32.6% (inactive)
39 | Cc1ccc(SCN2CCN(c3cccc(Cl)c3)CC2)cc1 | 93.7% (inactive)
40 | C=C1CCC2C3(C)COC(c4cccc(Cl)c4)OC3CCC2(C)C1/C=C/C1=CCOC1=O (stereo not given) | 35% (inactive)
